Experimental data from PubChem BioAssay AID1259343 (VanderVen Lab, College of Veterinary Medicine, Cornell …, 2017).
Among all 6,200 compounds or so, about 2,900 (47%) were called active. The set was probably picked from earlier hits. The list shows a part of the results. A number with no mark means an inactive call. Cut-off read from the data, not from the text of the source: active = inhibition above about 50%; inactive = the rest.

assay: Mycobacterium tuberculosis growth inhibition, primary screen (AID 1259343); details: inhibition: at 10 µM, hits give high values; outcome: 10 uM

Structure (SMILES)	inhibition
O=C1C=C(Nc2ccc3ccccc3c2)CCC1	89.7% (active)
O=C(NS(=O)(=O)c1ccc(Cl)s1)c1sc2cc(Cl)ccc2c1Cl	77.9% (active)
O=C1CCCC(=NNC(=S)NC2CCCCC2)C1	55.2% (active)
COc1cc(C=c2sc(=CC(=O)c3ccco3)[nH]c2=O)cc(Br)c1O	91.2% (active)
CN(C)c1ccc(CN(C)S(=O)(=O)Cc2ccccc2)cc1	30.6%
O=C(CCl)Nc1cc([N+](=O)[O-])ccc1Cl	71.2% (active)
O=C(c1cc(F)ccc1F)C1CCCN(Cc2cccc3cnccc23)C1 (stereo not given)	inactive
NCC(=O)Nc1ccc(-n2nc(C(F)(F)F)cc2-c2ccc3c(ccc4ccccc43)c2)cc1	73.5% (active)
CC1CC(C)(C)CC2(C1)NC(=O)N(c1ccccc1)N2 (stereo not given)	86.8% (active)
CC(C)(C)n1ncc(NCc2cccc3c2OCO3)c(Cl)c1=O	27.4%
Cc1ccc(COc2ccc3c(C4CC4)noc3n2)cc1F	94.2% (active)
O=C(NNC(=O)C1COc2ccccc2O1)c1cccc(C(F)(F)F)c1 (stereo not given)	-52.4%
CCC(C)[C@H]1O[C@]2(CC[C@@H]1C)C[C@@H]1C[C@@H](C/C=C(\C)[C@@H](OC3C[C@H](OC)C(O[C@H]4C[C@H](OC)[C@@H](O)[C@H](C)O4)[C@H](C)O3)[C@@H](C)/C=C/C=C3\CO[C@@H]4[C@H](O)C(C)=C[C@@H](C(=O)O1)[C@]34O)O2 (stereo not given in full)	67.3% (active)
Cn1cccc1C(=O)NS(=O)(=O)c1ccc(C#N)c(Cl)c1	15%
c1ccc(CSc2nn3cc(-c4ccccc4)nc3s2)cc1	16.3%
CCc1cc(=O)[nH]c(-n2nc(C)cc2NC(=O)c2ccc([N+](=O)[O-])cc2)n1	101% (active)
COC(=O)c1c(C)oc2ccc(OCC(=O)c3ccc(F)cc3)cc12	87.5% (active)
COc1ccc([C@H]2Oc3cc(OC)cc(OC)c3C[C@H]2O)cc1	70.8% (active)
CC(C)Cc1noc(-c2ccc(-c3ccc4c(c3)OCCO4)nc2)n1	3.86%
O=c1[nH]c2c(Br)c(Br)c(Cl)cc2o1	inactive
COc1cc(NC(=O)c2ccc(C)o2)cc(OC)c1	81.4% (active)
O=C(O)CCN(CCc1ccccc1)c1nc(-c2ccc(Cl)cc2)nc2ccccc12	24.8%

Structure (SMILES)	inhibition
CC1(C)OCC(CN2C(=O)c3ccccc3NC2c2c[nH]c3cnc(OCc4ccccc4)cc23)O1 (stereo not given)	32.8%
S=c1[nH]nc(-c2ccc(Cl)cc2)o1	41.4%
CN1CCc2c(sc(NC(=O)C(C)(C)C)c2-c2nc3ccccc3s2)C1	52.2% (active)
Cc1cc(C)cc(OCCN(C)C(=O)Nc2ccc(F)cc2)c1	30.4%
CC(=O)Nc1ccc(Sc2nc(C)cc(C)c2C#N)cc1	-11.9%
CC(=O)O[C@H]1CC[C@@]2(C)C(=CC[C@@H]3[C@H]2CC[C@]2(C)C(c4cccnc4)=CC[C@@H]32)C1	27.2%
O=[N+]([O-])c1ccc2nc(C(F)(F)F)[nH]c2c1	102% (active)
N#Cc1ccc(Nc2ccc(N3CCCC3)c(F)c2)nc1	48.8%
Fc1cccc(Nc2cc3[nH]c(-c4cccc(F)c4)cc3cn2)c1	30.6%
O=C(CCl)N1CCN(Cc2ccc(Cl)s2)CC1	-19.9%
COC(=O)Nc1cccc(C(=O)N2CCC(C)C3CCCCC32)c1 (stereo not given)	27.1%
Fc1ccc(-c2csc(SCc3nnc(-c4ccc(F)cc4)o3)n2)cc1	69.3% (active)
COc1cc(C(=O)Nc2ccc(-c3cnco3)cc2)ccc1C	49.6%
COc1ccc(N2CCN(Cc3cc(C)c(C)cc3O)CC2)cc1	83.8% (active)
COc1ccc(CCc2nnc(CCC(=O)N3CCC(c4ccc(F)cc4)C3)o2)cc1 (stereo not given)	15.2%
CC(=O)Oc1ccc(CN2C(=O)C(CCc3ccccc3)ON=C2c2cnccn2)cc1 (stereo not given)	41.4%
O=C(CCc1nc2ccccc2s1)N1CCN(Cc2ccc(C(F)(F)F)cc2)CC1	88.1% (active)
CCOc1ccccc1CNC(=O)c1ccc(-c2cc(-c3ccc(Cl)cc3Cl)[nH]n2)cc1	31.1%
COc1ccc(C2CC(=O)C3=C(C2)NC(C)=C(C#N)C3c2ccc(Cl)c(Cl)c2)cc1 (stereo not given)	-9.69%
Cc1ccc(NC(=O)N(C)Cc2ccc(O)cc2)cc1F	59.5% (active)
Cc1cc(=O)[nH]c(-n2nc(C)cc2NC(=O)c2ccc3ccccc3c2)n1	94.6% (active)
Clc1ccc(Cn2ncc3c(N4CCN(c5cccc(Cl)c5)CC4)ncnc32)cc1	14.4%

Structure (SMILES)	inhibition
O=C(Nc1nccs1)C1CCN(c2ccc(C(F)(F)F)cn2)CC1	18.4%
CS(=O)(=O)c1nc(-c2cccs2)cc(C(F)(F)F)n1	101% (active)
CCOC(=O)CSc1nnc(CNc2ccc(C)c(Cl)c2)n1C	94.2% (active)
Fc1ccc(NN=Cc2ccccn2)c(F)c1	103% (active)
Cn1nc(CC(=O)NC2CCC3CCCCC3C2)c2ccccc2c1=O (stereo not given)	14.5%
FC(F)Oc1ccc(-c2csc(=Nc3cccnc3)n2CC2CCCO2)cc1 (stereo not given)	38.5%
O=C1OCC(CO)(CO)N=C1NNc1ccc(Cl)cc1	81.8% (active)
Cc1ccc2c(=O)c(-c3cccc(C(F)(F)F)c3)coc2c1	57.7% (active)
O=C1N=C(c2ccccc2)OC1=CC=Cc1ccccc1	-12.3%
Cc1ccc(C)c(N2CCN(C(=O)c3ccc4c(=O)nc5c(-c6ccccc6)n[nH]n5c4c3)CC2)c1	46.6%
Cc1ccc2nc(C3CCN(c4nncc(-c5ccc(Cl)cc5)n4)CC3)[nH]c2c1	37.6%
COC(=O)c1ccc(F)c(NS(=O)(=O)c2ccc(Cl)c(C(F)(F)F)c2)c1	41.9%
O=C(NCc1cccc(COCc2ccco2)c1)c1ccccc1	14.8%
O=C(c1cc(COc2ccc3c(c2)CCCC3)on1)N1CCCN(c2ncccn2)CC1	71.4% (active)
Cc1nc(-c2cccc(F)c2)nc(N2CCNCC2)c1Cc1ccccc1	66.1% (active)
Cc1cc(=O)[nH]c(-n2nc(C3CC3)cc2NC(=O)c2cccc3ccccc23)n1	99.8% (active)
CCc1c(C)nc(-n2nc(C)cc2NC(=O)c2cc(=O)c3ccccc3o2)[nH]c1=O	101% (active)
COC(=O)Nc1ccc(OCc2nc(C)c(C)s2)cc1	2.64%
C=CCNC(=S)NN=Cc1ccc2c(c1)OCCO2	23.3%
Cc1cc(=O)[nH]c(-n2nc(C)cc2NC(=O)Cc2cccs2)n1	101% (active)
CCc1ccc(CNC(=O)c2cc(F)ccc2Br)s1	59.5% (active)
